The results in this text go back to PubChem BioAssay (NCI).

Compounds without any hit were thinned out: in the full panel of roughly 83,000, 20% have a hit.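 The test compound was applied at a single concentration to cells in 96-well plates for 48 hours, and percent growth was recorded.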 Unmarked numbers belong to inactive results. The source made the active and inactive calls.

This test has as its system A498 renal. In words: NCI-60 one-dose screen, 48 h (100 = growth as untreated, 0 = no growth, -100 = all killed). The following applies: 10 µM unless noted. As to the method: Growth inhibition of the A498 human tumor cell line is measured as a screen for anti-cancer activity. Cells are grown in 96 well plates and exposed to the test compound for 48 hours. Compounds are tested at a single concentration, which is 10^-5 M for most compounds. The reported endpoint is percent growth (GI% or GIPRCNT), where numbers from 0 - 100% represent growth inhibition, and numbers from -100% - 0 represent cell death. For example, a value of 40 represents 60% growth inhibition. A value of 0 means no net growth occurred over the course of the experiment. A value of -40 indicates 40% of cells at the beginning of the experiment died by the end of the experiment. A value of -100 means all cells are dead at the end of the experiment.
NCI-60 Human Tumor Cell Lines Screen was performed using the standard one-dose NCI protocol, which is described in more detail at https://dtp.cancer.gov/discovery_development/nci-60/default.htm.
Compounds with GIPRCNT values below 10 were considered active. Activity score was based on GIPRCNT using the following formula: […]
Score is 0 for GIPRCNT values of 100 or above, 50 for GIPRCNT values of 0, and 100 for GIPRCNT values of -100.
In the case of `Cc1ccc(S(=O)(=O)OC2COCOC2C(OS(=O)(=O)c2ccc(C)cc2)C2OCOCC2OS(=O)(=O)c2ccc(C)cc2)cc1` (stereo not given), the growth was 95.9%.
For `O=P([O-])(O)OP(=O)([O-])O.[NH-][C@H]1CCCC[C@@H]1[NH-].[OH-].[OH-].[Pt+4]`, the growth is 81.7%.
The same measure for `O=c1[nH]c2ccccc2cc1-c1nnc(Cc2ccccc2)o1`: 106%.
Regarding `Nc1nc(-c2ccccc2)cs1`, the growth was 81.5%.
`COc1ccc2c(c1)C=CC(C#N)N2C(=O)c1ccccc1` (stereo not given): the growth is -5.22% (active).
Turning to `Cc1ccc(-c2csc3nc(C)c(CCCl)c(=O)n23)cc1`, the growth was 104%.
On to `C[N+](C)(C)c1ccc(CC2c3ccccc3-c3ccccc32)cc1`, for which the growth was 70.5%.
For `Cc1cc(C)c(NC(=O)c2sc3nc4c(cc3c2N)CN(Cc2ccccc2)CC4)c(C)c1` the value was 1.87% (active); for `C#CCN1C(=O)/C(=c2\sc3n(c2=O)C2C(NN=3)N(CC)C(=O)N2CC)c2ccccc21` (stereo not given), -33.8% (active); for `COc1ccc(OC)c(NC(=O)c2cc(S(=O)(=O)N3CCc4ccccc43)ccc2OC)c1`, 69.8%.
Turning to `C/C(=N\NC(=O)CC#N)c1cc2cc(Cl)ccc2o1`, the growth is 111%.
For the compound `Cc1ccc2nc(-c3c(CCCO)noc3N)[nH]c(=O)c2c1`, the growth is 104%.
Regarding `CC(=O)Nc1ccc2c(c1)/C(=C\C=C/c1ccc([N+](C)(C)C)cc1)c1ccccc1-2`, the growth was 86%.
For the compound `CC1Cc2c(N(C)C)ncnc2N(C)c2ccc(Cl)cc21` (stereo not given), the growth was -12.5% (active).
`CCO/C=N/NC(=O)c1ccncc1`: the growth was 104%.
As to `O=C(O)Cc1ccc2c(c1)Cc1cccnc1O2`, the growth was 104%.
For `O=C(Nc1ccc(I)cc1)c1cccc([N+](=O)[O-])c1O` the value was -6.2% (active); for `CCN1C(=S)N(CC)C2Nn3c(s/c(=C4\C(=O)N(C)c5ccccc54)c3=O)=NC21` (stereo not given), -8.5% (active).
`CC(C)(C)c1cn2cccc(C(=O)N3CCN(CC(=O)Nc4ccc(Cl)cc4C(=O)c4ccccc4Cl)CC3)c2n1`: the growth was -0.735% (active).
The same measure for `O=C(O)c1cn(C2CC2)c2cc(N3CCN(S(=O)(=O)c4ccc(Cl)c(Cl)c4)CC3)c(F)cc2c1=O`: 13.8%.
`O=C(c1ccccc1)C(Cl)C(Cl)c1ccccc1` (stereo not given): the growth was 103%.
With `CCN(Cc1ccccc1)c1ccc(SC#N)cc1`, the growth is 86.9%.
For the compound `N=C(N)c1ccc(-c2ccc(-c3ccc(Cl)cc3)o2)nc1`, the growth is -58.4% (active).
For `COc1ccc(-c2nnc(COc3ccc(NC(=O)Nc4ccc(Cl)c(C(F)(F)F)c4)cc3F)o2)cc1` the value was -1.59% (active).
Turning to `COc1ccc(C2CC(c3cccs3)=NN2c2ccc(S(=O)(=O)NC(=O)Nc3ccc(C)cc3)cc2)cc1` (stereo not given), the growth is 109%.
Regarding `CC(Br)C(Br)c1cc2c(cc1Br)OCO2` (stereo not given), the growth was 99.3%.
In the case of `CCSc1nnc(NC(=O)Cc2ccc(Cl)cc2)s1`, the growth is 100%.
On to `COc1cc(C2CC(c3c(C)[n+]([O-])c4ccccc4[n+]3[O-])=NN2)cc(OC)c1OC` (stereo not given), for which the growth is 97.5%.
For the compound `Cc1ccc(C2=NN(c3ccc(S(=O)(=O)NC(=O)NCc4ccccc4)cc3)C(c3ccc(N(C)C)cc3)C2)c(C)c1` (stereo not given), the growth is 51%.
Regarding `CC/C=C\C/C=C\C[C@H](O)C/C=C1/C(=O)C=C[C@H]1C/C=C\CCC(=O)OC`, the growth is 107% [8.25 µM].
Take `COc1cc(/C=C2\CCCC3=C2N=C2SC(C)=NN2C3c2cc(OC)c(OC)c(OC)c2)cc(OC)c1OC` (stereo not given): the growth was -0.731% (active).
Consider `O=c1c2cccc3c(Nc4ccc(F)cc4)ccc(c32)c2nc3ccccc3n12`, for which the growth is 66.2%.
Turning to `CC(=O)Nc1nc(C(=O)N2N=C(C)/C(=C/c3ccccc3)C2=O)cs1`, the growth is 120%.
The same measure for `COc1ccc(S(=O)(=O)N2CCN(c3cc4c(cc3F)c(=O)c(C(=O)O)cn4C3CC3)CC2)c(OC)c1`: 75.1%.
As for `C=C1C(=O)O[C@H]2[C@H]1CC/C(COC(=O)NCc1ccc(OC)cc1)=C\CC[C@@]1(C)O[C@@H]21`, the growth is 89.4%.
Regarding `CC1=C(C#N)C(C)(C)C(C#N)=C(C)N1`, the growth was 88.6%.
For `Cc1oc2nc[nH]c(=O)c2c1C(=O)/C=C/c1ccc(Cl)cc1` the value was 62.4%; for `COc1ccc(/C=C/c2cc(N3CCOCC3)c3cc(F)c(F)cc3n2)cc1OC`, 54.8%; for `Nc1c(C(=O)Nc2cccc(C(F)(F)F)c2)sc2nc3c(cc12)CCCCCC3`, -28.3% (active).
`COc1ccc(C2=NN(c3ccc(S(N)(=O)=O)cc3)C(c3cn(-c4ccccc4)nc3-c3ccc(Cl)cc3)C2)cc1` (stereo not given): the growth was 76.4%.
